Results: PubChem BioAssay (Tox21)
Inconclusive results are not listed. Active and inactive are the calls of the source. Unless noted, calls come from the whole dose curve.

Assays:
[1] = Nuclear factor erythroid 2-related factor 2/antioxidant responsive element (Nrf2/ARE) small molecule agonists: qHTS cell viability counter screen in human keratinocytes (AID 1919968; active = well fitted curve in the direction sought with a large enough effect in the repeat runs; an effect the other way counts as inactive or inconclusive; note: nearly all actives have a fitted effect of over 55% in size; note: potency is the fitted concentration of half-maximal effect)
Summary of the method: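 Seed 1,500 KeratinoSens cells per well, then incubate 5 h at 37 C/5% CO2. Add compounds in DMSO and incubate 23 h. Add CellTiter-Fluor, wait 1 h and read fluorescence.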

[2] = target: Gonadotropin-releasing hormone receptor (Homo sapiens) (UniProt P30968); assay: Human gonadotropin-releasing hormone receptor (GnRHR) small molecule agonists, calcium flux assay in GnRHR-HEK293 cells (AID 1920063); note: nearly all actives have a fitted effect of over 35% in size
Summary of the method: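 Cells: HEK293 stably expressing human GnRHR. Steps: overnight (18 h) culture, 1 h calcium dye loading at 37 C, compound addition, kinetic fluorescence read at 480/540 nm. Each compound tested at 15 concentrations in triplicate.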

[3] = target: KiSS-1 receptor (Homo sapiens) (UniProt Q969F8); assay: Human kisspeptin (KISS1R) small molecule agonists, calcium flux assay in KISS1R-HEK293 cells (AID 1920064; active = well fitted curve in the direction sought with a large enough effect in the repeat runs; an effect the other way counts as inactive or inconclusive)
Summary of the method: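 Cells plated and incubated 18 h; dye added, 1 h at 37 C; compounds in DMSO pinned in; signal read at 480/540 nm every second for 3 min. Each compound tested at 15 concentrations in triplicate.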

[4] = G protein-coupled receptor (GPCR) small molecule agonists, calcium flux assay: HEK293 wild type cell line counter screen (AID 1920065)
Summary of the method: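 Counter-screen of the Tox21 10K library for non-specific calcium release: dye-loaded cells received compounds in DMSO and were monitored by kinetic fluorescence (480/540 nm, 3 min). Fifteen concentrations, run in triplicate.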

[5] = p53 small molecule agonists, cell-based qHTS assay with human liver microsomes (AID 1963577);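 note: p53 response element beta-lactamase reporter cells with liver microsomes plus NADPH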
Summary of the method: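 HLM-supplemented p53RE-bla reporter assay: 16 h compound exposure at 37 C, microsomes and NADPH each 0.5 mg/mL final, read by fluorescence intensity.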

[6] = p53 small molecule agonists, cell-based qHTS assay with rat liver microsomes (AID 1963578); note: potency is the fitted concentration of half-maximal effect
Summary of the method: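 Quantitative HTS of the Tox21 10K library: p53RE-bla cells, rat liver microsomes plus NADPH at 0.5 mg/mL final each, 16 h at 37 C, beta-lactamase fluorescence detection.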

[7] = p53 small molecule agonists, cell-based qHTS assay with human liver microsomes: qHTS cell viability counter screen (AID 1963579); note: nearly all actives have a fitted effect of over 45% in size; note: potency is the fitted concentration of half-maximal effect
Summary of the method: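 Viability of p53RE-bla cells is measured as CellTiter-Glo luminescence following a 16 h, 37 C incubation with compound, liver microsomes from human donors and NADPH.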

[8] = p53 small molecule agonists, cell-based qHTS assay with rat liver microsomes: qHTS cell viability counter screen (AID 1963580); note: nearly all actives have a fitted effect of over 45% in size
Summary of the method: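 Intracellular ATP, by CellTiter-Glo luminescence, defines viability. HCT-116 p53RE-bla cells, 4,000 per well, were compound-treated in the presence of rat liver microsomes and NADPH for 16 h at 37 C.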

[9] = p53 small molecule agonists, cell-based qHTS assay: qHTS cell viability counter screen (AID 1963581); note: nearly all actives have a fitted effect of over 45% in size; note: potency is the fitted concentration of half-maximal effect
Summary of the method: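 Cells: HCT-116 with p53 response element-driven beta-lactamase. Treatment: 16 h, 37 C, compounds in DMSO. Read: CellTiter-Glo luminescence after 30 min RT.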

[10] = target: 5-hydroxytryptamine receptor 2A (Homo sapiens) (UniProt P28223); assay: 5-hydroxytryptamine receptor 2A (HTR2A) small molecule antagonists, cell-based qHTS assay (AID 1963586); note: nearly all actives have a fitted effect of over 45% in size; note: potency is the fitted concentration of half-maximal effect
Summary of the method: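 Antagonist-mode intracellular calcium assay: DOI (4 nM) added after 5 min compound pre-incubation at room temperature to dye-loaded HTR2A-CHO cells. Fluorescence followed for 3 min, sampled every second.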

[11] = target: 5-hydroxytryptamine receptor 2A (Homo sapiens) (UniProt P28223); assay: 5-hydroxytryptamine receptor 2A (HTR2A) small molecule agonists, cell-based qHTS assay (AID 1963587); note: nearly all actives have a fitted effect of over 30% in size; note: potency is the fitted concentration of half-maximal effect
Summary of the method: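 Kinetic calcium-flux fluorescence (2 min, 1 sec intervals) after compound addition in agonist mode. HTR2A-CHO cells were cultured 18 h, then dye-loaded 1 h at 37 C.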

[12] = target: Muscarinic acetylcholine receptor M1 (Homo sapiens) (UniProt P11229); assay: Cholinergic receptor muscarinic 1 (CHRM1) small molecule agonists, cell-based qHTS assay (AID 1963589); note: nearly all actives have a fitted effect of over 35% in size
Summary of the method: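 Agonist-mode qHTS in CHO cells stably carrying human muscarinic M1. Intracellular calcium is tracked by fluorescence every second after compound transfer; each compound runs at 15 concentrations in three independent runs.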

[13] = target: Beta-2 adrenergic receptor (Homo sapiens) (UniProt P07550); assay: Adrenergic beta2 receptor (ADRB2) small molecule antagonists, cell-based qHTS assay (AID 1963592); note: nearly all actives have a fitted effect of over 50% in size; note: potency is the fitted concentration of half-maximal effect
Summary of the method: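 Cells (CHO, stable ADRB2 overexpression) incubated 18-20hr at 37C; compounds added from DMSO; agonist mix (1nM isoproterenol, 100uM IBMX, 25uM Ro-20-1724) added; 0.5hr RT; d2-cAMP and anti-cAMP-cryptate added; 1hr RT; 665/615 nm read.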

[14] = target: D(2) dopamine receptor (Homo sapiens) (UniProt P14416); assay: Dopamine D2 receptor (DRD2) small molecule agonists, cell-based qHTS assay (AID 1963594); note: nearly all actives have a fitted effect of over 35% in size
Summary of the method: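 cAMP accumulation in DRD2-HEK293 cells measured by HTRF after 1 h detection; compounds added 10 min before NKH477 (200nM […]) forskolin-analogue stimulation, 30 min at room temperature, with Ro20-1724 present at 0.1 mM final.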

[15] = target: D(2) dopamine receptor (Homo sapiens) (UniProt P14416); assay: Dopamine D2 receptor (DRD2) small molecule antagonists, cell-based qHTS assay (AID 1963595; active = well fitted inhibition curve with a large enough effect in the signal ratio in the repeat runs, with a control signal flat; the % refers to the signal ratio; note: potency is the fitted concentration of half-maximal effect)
Summary of the method: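 HEK293 cells stably expressing DRD2 were preincubated with 0.1 mM Ro20-1724, then with compound for 10 min at room temperature. Cells were stimulated with 200 nM NKH477 plus 12 nM quinpirole for 30 min, and cAMP was read by HTRF.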

[16] = p53 small molecule agonists, cell-based qHTS assay (AID 1963582; active = well fitted activation curve with a large enough effect in the signal ratio in the repeat runs, not every such curve was filed as active; the % refers to the signal ratio)
Summary of the method: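 Quantitative HTS in p53RE-bla cells: after a 5 h settling period, compounds delivered in DMSO were left on cells for 16 h at 37 C, and reporter induction was measured as fluorescence following 2 h substrate loading.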

[17] = target: Muscarinic acetylcholine receptor M1 (Homo sapiens) (UniProt P11229); assay: Cholinergic receptor muscarinic 1 (CHRM1) small molecule antagonists, cell-based qHTS assay (AID 1963588); note: nearly all actives have a fitted effect of over 40% in size
Summary of the method: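 CHRM1-CHO calcium-flux assay, antagonist mode. Cells were seeded 18 h, dye-loaded 1 h at 37 C and given compound for 5 min at RT, then acetylcholine was added at 50nM. FDSS fluorescence was read 3 min; 15 concentrations, three runs.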

[18] = cAMP Responsive Elements (CRE) small molecule agonists, cell-based qHTS assay (AID 1963590)
Summary of the method: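 Agonist mode qHTS in CRE-bla HEK 293T cells: compounds dosed from DMSO for 3 h at 37 C/5% CO2, followed by LiveBLAzer B/G FRET substrate for 2 h at room temperature.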

[19] = cAMP Responsive Elements (CRE) small molecule antagonists, cell-based qHTS assay (AID 1963591; active = well fitted inhibition curve with a large enough effect in the signal ratio in the repeat runs, not every such curve was filed as active; the % refers to the signal ratio)
Summary of the method: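 Antagonist mode: test compounds are co-incubated with the adenylyl cyclase activator NKH477 (0.25 uM final) on CRE-bla HEK293T cells for 3 h at 37 °C, followed by LiveBLAzer substrate loading.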

[20] = target: Beta-2 adrenergic receptor (Homo sapiens) (UniProt P07550); assay: Adrenergic beta2 receptor (ADRB2) small molecule agonists, cell-based qHTS assay (AID 1963593);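 note: CHO cells stably overexpressing human ADRB2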
Summary of the method: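 CHO cells stably over-expressing ADRB2 were plated overnight at 37C, then dosed with compounds plus a stimulation mix containing 100uM IBMX and 25uM Ro-20-1724 for 0.5hr at room temperature. cAMP was measured by HTRF competition, 1hr.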

Measured: Potency

Chain of KiSS-1 receptor (Homo sapiens) (Q969F8 whole entry, looked up): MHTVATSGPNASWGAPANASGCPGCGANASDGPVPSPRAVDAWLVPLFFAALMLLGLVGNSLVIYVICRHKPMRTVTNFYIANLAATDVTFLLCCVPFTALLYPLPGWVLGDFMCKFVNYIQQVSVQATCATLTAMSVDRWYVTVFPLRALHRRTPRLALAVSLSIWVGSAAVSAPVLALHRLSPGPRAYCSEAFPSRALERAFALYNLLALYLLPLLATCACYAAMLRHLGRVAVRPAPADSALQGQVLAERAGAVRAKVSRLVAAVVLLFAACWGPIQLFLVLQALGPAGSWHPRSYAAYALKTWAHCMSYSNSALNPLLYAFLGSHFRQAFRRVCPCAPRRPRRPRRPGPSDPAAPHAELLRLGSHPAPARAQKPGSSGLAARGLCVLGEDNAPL
Chain of D(2) dopamine receptor (Homo sapiens) (P14416 whole entry, looked up): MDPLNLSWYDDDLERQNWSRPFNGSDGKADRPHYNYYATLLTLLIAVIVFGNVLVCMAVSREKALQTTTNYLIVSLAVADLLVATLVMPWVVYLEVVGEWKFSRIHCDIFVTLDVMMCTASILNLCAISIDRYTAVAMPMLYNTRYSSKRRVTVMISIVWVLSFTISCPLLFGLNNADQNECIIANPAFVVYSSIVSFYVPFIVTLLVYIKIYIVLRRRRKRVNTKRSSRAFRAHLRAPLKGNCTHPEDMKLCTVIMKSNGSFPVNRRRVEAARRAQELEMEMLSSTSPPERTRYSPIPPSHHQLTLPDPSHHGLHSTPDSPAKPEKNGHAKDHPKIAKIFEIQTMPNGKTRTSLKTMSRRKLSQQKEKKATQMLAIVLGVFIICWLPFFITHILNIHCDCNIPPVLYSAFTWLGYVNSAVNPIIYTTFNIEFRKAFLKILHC
Chain of Gonadotropin-releasing hormone receptor (Homo sapiens) (P30968 whole entry, looked up): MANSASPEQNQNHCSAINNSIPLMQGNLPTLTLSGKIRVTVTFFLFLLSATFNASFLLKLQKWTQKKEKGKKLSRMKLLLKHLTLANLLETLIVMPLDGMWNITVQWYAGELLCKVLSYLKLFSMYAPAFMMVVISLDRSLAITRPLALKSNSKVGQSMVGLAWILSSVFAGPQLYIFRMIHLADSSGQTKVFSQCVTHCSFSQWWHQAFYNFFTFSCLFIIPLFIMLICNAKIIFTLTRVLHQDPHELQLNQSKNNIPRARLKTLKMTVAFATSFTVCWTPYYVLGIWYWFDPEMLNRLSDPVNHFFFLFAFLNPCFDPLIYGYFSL
Chain of Beta-2 adrenergic receptor (Homo sapiens) (P07550 whole entry, looked up): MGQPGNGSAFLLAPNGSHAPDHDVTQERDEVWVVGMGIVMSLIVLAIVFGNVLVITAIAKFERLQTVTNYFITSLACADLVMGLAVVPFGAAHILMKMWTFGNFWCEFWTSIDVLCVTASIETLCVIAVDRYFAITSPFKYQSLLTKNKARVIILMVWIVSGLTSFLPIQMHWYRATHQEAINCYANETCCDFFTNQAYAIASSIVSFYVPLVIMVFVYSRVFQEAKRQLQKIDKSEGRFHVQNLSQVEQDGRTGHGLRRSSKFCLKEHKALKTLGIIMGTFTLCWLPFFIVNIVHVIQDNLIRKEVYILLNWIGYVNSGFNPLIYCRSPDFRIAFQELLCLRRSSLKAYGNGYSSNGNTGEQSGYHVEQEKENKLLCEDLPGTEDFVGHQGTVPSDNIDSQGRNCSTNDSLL
Chain of 5-hydroxytryptamine receptor 2A (Homo sapiens) (P28223 whole entry, looked up): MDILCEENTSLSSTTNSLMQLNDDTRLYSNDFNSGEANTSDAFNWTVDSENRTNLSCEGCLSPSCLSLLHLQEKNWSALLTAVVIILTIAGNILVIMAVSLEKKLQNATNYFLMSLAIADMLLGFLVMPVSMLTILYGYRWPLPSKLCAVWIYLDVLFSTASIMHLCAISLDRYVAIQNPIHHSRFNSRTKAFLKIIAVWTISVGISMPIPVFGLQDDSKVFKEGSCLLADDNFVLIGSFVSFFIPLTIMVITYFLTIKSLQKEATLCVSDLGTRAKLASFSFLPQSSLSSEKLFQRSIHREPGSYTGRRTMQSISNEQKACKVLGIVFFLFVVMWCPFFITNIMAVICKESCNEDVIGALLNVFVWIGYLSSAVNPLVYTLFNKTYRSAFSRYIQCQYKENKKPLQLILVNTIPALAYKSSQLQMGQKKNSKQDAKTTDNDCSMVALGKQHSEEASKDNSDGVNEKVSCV
Chain of Muscarinic acetylcholine receptor M1 (Homo sapiens) (P11229 whole entry, looked up): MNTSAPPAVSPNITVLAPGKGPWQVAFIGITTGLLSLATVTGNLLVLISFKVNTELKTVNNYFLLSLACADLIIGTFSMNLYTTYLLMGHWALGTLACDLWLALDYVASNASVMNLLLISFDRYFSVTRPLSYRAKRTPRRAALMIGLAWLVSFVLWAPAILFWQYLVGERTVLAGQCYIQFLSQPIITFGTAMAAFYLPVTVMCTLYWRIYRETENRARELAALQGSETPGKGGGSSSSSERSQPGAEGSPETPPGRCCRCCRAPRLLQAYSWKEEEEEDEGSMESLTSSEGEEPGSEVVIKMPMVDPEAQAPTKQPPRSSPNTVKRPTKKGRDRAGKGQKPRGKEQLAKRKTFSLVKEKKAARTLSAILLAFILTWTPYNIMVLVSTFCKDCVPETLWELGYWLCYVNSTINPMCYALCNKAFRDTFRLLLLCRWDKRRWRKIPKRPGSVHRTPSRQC

Fc1ccc(C(OCCN2CCN(CCCc3ccccc3)CC2)c2ccc(F)cc2)cc1
active: [1] 13.3 µM | [10] 1.3 µM | [13] 29.8 µM | [15] 26.6 µM
not listed: [16] | [17] | [18] | [19] | [20]
inactive: all other assays above

Clc1ccc(C(Cl)(Cl)Cl)cc1Cl
not listed: [13] | [14] | [20]
inactive: all other assays above

C[C@@H]1CC[C@H]2[C@@H](C)C(=O)O[C@@H]3O[C@@]4(C)CC[C@@H]1[C@]32OO4
not listed: [10] | [11] | [12] | [17]
inactive: all other assays above

CC(O)(CS(=O)(=O)c1ccc(F)cc1)C(=O)Nc1ccc(C#N)c(C(F)(F)F)c1 (stereo unspecified)
not listed: [10] | [11] | [12] | [15] | [17] | [18] | [20]
inactive: all other assays above

N#CN=C1SCCN1Cc1ccc(Cl)nc1
not listed: [9] | [18]
inactive: all other assays above

Cn1sc(Cl)cc1=O
active: [11] 54.9 µM
not listed: [14]
inactive: all other assays above

N#CC(CCc1ccc(Cl)cc1)(Cn1cncn1)c1ccccc1 (stereo unspecified)
not listed: [13] | [15] | [16] | [17] | [18] | [19] | [20]
inactive: all other assays above

C[C@]12C=CC(=O)C=C1CC[C@@H]1[C@@H]2CC[C@@]2(C)[C@H]1CC[C@]2(C)O
not listed: [9] | [18] | [19] | [20]
inactive: all other assays above

O=C1C[C@@H]2OCC=C3CN4CC[C@]56c7ccccc7N1[C@H]5[C@H]2[C@H]3C[C@H]46
not listed: [10] | [11] | [12] | [17] | [20]
inactive: all other assays above

CCOc1nc(C(Cl)(Cl)Cl)ns1
not listed: [14] | [20]
inactive: all other assays above

OC(Cn1cncn1)(c1ccc(F)cc1)c1ccccc1F (stereo unspecified)
not listed: [17]
inactive: all other assays above

CCCC[P+](CC)(CCCC)CCCC (tested in a mixture with another compound)
not listed: [18] | [20]
inactive: all other assays above

C[C@@H]1CC2=CC(=O)CC[C@@H]2[C@H]2CC[C@@]3(C)[C@@H](CC[C@]3(C)O)[C@@H]21
not listed: [14] | [15] | [18] | [19]
inactive: all other assays above

CC1(C(=O)Nc2ccc(O)c(Cl)c2Cl)CCCCC1
not listed: [11] | [18] | [19] | [20]
inactive: all other assays above

CC1CCC(C(C)C)C(OC(=O)c2ccccc2N)C1 (stereo unspecified)
active: [1] 30.2 µM | [6] 35.8 µM | [7] 35.8 µM | [9] 31.9 µM
inactive: [2] | [3] | [4] | [5] | [8] | [12] | [18] | [14]

CO/C=C(/C(=O)OC)c1ccccc1COc1cccc(C(F)(F)F)n1
not listed: [12] | [13] | [15] | [16] | [19]
inactive: all other assays above
